Test results: PubChem BioAssay AID1159580 (chemical genetic matrix, 2015)
Hit rate of the full screen: of about 5,500 compounds, about 2,000 (36%) were called active. Inconclusive results (about 18%) are left out. No stated cut-off is given here; in the data, active means normalized growth mostly below about 0.91 (no sharp cut-off); inconclusive means no clear call, values can overlap the other calls; inactive means mostly above about 0.92. Some of the results follow.

Test: chemical genetic growth profiling, strain panel (AID 1159580);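 further: tested at 20 µM; growth read once vehicle control cultures reached saturation at 30 °C; 1 = growth at the plate median or of vehicle wells; lower values mean less growth of the strain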
Details: growth OD

Measured: normalized growth

C=CCc1ccc(O)c(OC)c1
inactive: S. cerevisiae deletion strains, locus YJL187C, strain SWE1, active compounds read low 0.999 | S. cerevisiae deletion strains, locus YJR043C, strain POL32, active compounds read low 0.913 | S. cerevisiae deletion strains, locus YJR066W, strain TOR1, active compounds read low 0.973 | S. cerevisiae deletion strains, locus YJR075W, strain HOC1, active compounds read low 0.885 | S. cerevisiae deletion strains, locus YKL009W, strain mrt4, active compounds read low 0.998 | S. cerevisiae deletion strains, locus YKL160W, strain elf1, active compounds read low 1.02 | S. cerevisiae deletion strains, locus YKR026C, strain gcn3, active compounds read low 0.989 | S. cerevisiae deletion strains, locus YKR091W, strain srl3, active compounds read low 0.992 | S. cerevisiae deletion strains, locus YLL001W, strain dnm1, active compounds read low 1.02 | S. cerevisiae deletion strains, locus YLL026W, active compounds read low 0.989 | S. cerevisiae deletion strains, locus YLL041C, strain sdh2, active compounds read low 0.989 | S. cerevisiae deletion strains, locus YLR027C, strain aat2, active compounds read low 0.99 | S. cerevisiae deletion strains, locus YLR058C, strain SHM2, active compounds read low 0.949 | S. cerevisiae deletion strains, locus YLR102C, strain apc9, active compounds read low 0.95 | S. cerevisiae deletion strains, locus YLR113W, strain HOG1, active compounds read low 0.962 | S. cerevisiae deletion strains, locus YLR221C, strain rsa3, active compounds read low 1.01 | S. cerevisiae deletion strains, locus YLR258W, strain gsy2, active compounds read low 1.01 | S. cerevisiae deletion strains, locus YLR262C, strain YPT6 (second series), active compounds read low 0.998 | S. cerevisiae deletion strains, locus YLR262C, strain YPT6, active compounds read low 0.674 | S. cerevisiae deletion strains, locus YLR268W, strain sec22, active compounds read low 1.01 | S. cerevisiae deletion strains, locus YLR320W, strain mms22, active compounds read low 0.996 | S. cerevisiae deletion strains, locus YLR342W, strain FKS1 (second series), active compounds read low 0.888 | S. cerevisiae deletion strains, locus YLR342W, strain FKS1, active compounds read low 0.999 | S. cerevisiae deletion strains, locus YLR357W, strain rsc2, active compounds read low 0.992 | S. cerevisiae deletion strains, locus YLR370C, strain arc18, active compounds read low 0.997 | S. cerevisiae deletion strains, locus YLR384C, strain iki3, active compounds read low 0.991 | S. cerevisiae deletion strains, locus YML032C, strain rad52, active compounds read low 0.93 | S. cerevisiae deletion strains, locus YML120C, strain ndi1, active compounds read low 1.03 | S. cerevisiae deletion strains, locus YMR058W, strain fet3, active compounds read low 1 | S. cerevisiae deletion strains, locus YMR078C, strain ctf18, active compounds read low 0.917 | S. cerevisiae deletion strains, locus YMR125W, strain sto1, active compounds read low 0.965 | S. cerevisiae deletion strains, locus YMR129W, active compounds read low 0.984 | S. cerevisiae deletion strains, locus YMR205C, strain PFK2, active compounds read low 0.995 | S. cerevisiae deletion strains, locus YMR223W, strain ubp8, active compounds read low 0.936 | S. cerevisiae deletion strains, locus YMR231W, strain pep5, active compounds read low 0.983 | S. cerevisiae deletion strains, locus YMR307W, strain GAS1, active compounds read low 1 | S. cerevisiae deletion strains, locus YNL067W, strain RPL9B, active compounds read low 0.97 | S. cerevisiae deletion strains, locus YNL071W, strain lat1, active compounds read low 0.959 | S. cerevisiae deletion strains, locus YNL153C, strain GIM3, active compounds read low 0.991 | S. cerevisiae deletion strains, locus YNL183C, strain NPR1, active compounds read low 0.928 | S. cerevisiae deletion strains, locus YNL209W, strain ssb2, active compounds read low 0.999 | S. cerevisiae deletion strains, locus YNL233W, strain BNI4, active compounds read low 0.901 | S. cerevisiae deletion strains, locus YNL248C, strain rpa49, active compounds read low 1 | S. cerevisiae deletion strains, locus YNL250W, strain rad50, active compounds read low 0.924 | S. cerevisiae deletion strains, locus YNL271C, strain bni1, active compounds read low 0.931 | S. cerevisiae deletion strains, locus YNL298W, strain CLA4, active compounds read low 0.995 | S. cerevisiae deletion strains, locus YNL307C, strain MCK1, active compounds read low 0.932 | S. cerevisiae deletion strains, locus YNL322C, strain KRE1 (second series), active compounds read low 0.993 | S. cerevisiae deletion strains, locus YNR049C, strain mso1, active compounds read low 0.988 | S. cerevisiae deletion strains, locus YNR052C, strain pop2, active compounds read low 1.01 | S. cerevisiae deletion strains, locus YOL012C, strain htz1 0.778 | S. cerevisiae deletion strains, locus YOL147C, strain pex11, active compounds read low 0.939 | S. cerevisiae deletion strains, locus YOR001W, strain rrp6, active compounds read low 1.01 | S. cerevisiae deletion strains, locus YOR061W, strain CKA2, active compounds read low 0.948 | S. cerevisiae deletion strains, locus YOR069W, strain VPS5, active compounds read low 0.948 | S. cerevisiae deletion strains, locus YOR070C, strain gyp1, active compounds read low 0.996 | S. cerevisiae deletion strains, locus YOR080W, strain dia2, active compounds read low 0.989 | S. cerevisiae deletion strains, locus YOR083W, strain WHI5, active compounds read low 1.04 | S. cerevisiae deletion strains, locus YOR106W, strain vam3, active compounds read low 1.04 | S. cerevisiae deletion strains, locus YOR136W, strain idh2, active compounds read low 0.992 | S. cerevisiae deletion strains, locus YOR144C, strain elg1, active compounds read low 0.937 | S. cerevisiae deletion strains, locus YOR184W, strain ser1, active compounds read low 0.973 | S. cerevisiae deletion strains, locus YOR231W, strain MKK1, active compounds read low 0.982 | S. cerevisiae deletion strains, locus YOR265W, strain rbl2, active compounds read low 0.999 | S. cerevisiae deletion strains, locus YOR270C, strain vph1, active compounds read low 0.964 | S. cerevisiae deletion strains, locus YOR290C, strain snf2, active compounds read low 0.986 | S. cerevisiae deletion strains, locus YOR316C, strain cot1, active compounds read low 0.939 | S. cerevisiae deletion strains, locus YPL051W, strain arl3, active compounds read low 1.02 | S. cerevisiae deletion strains, locus YPL078C, strain atp4, active compounds read low 1.01 | S. cerevisiae deletion strains, locus YPL106C, strain sse1, active compounds read low 0.948 | S. cerevisiae deletion strains, locus YPL240C, strain hsp82, active compounds read low 0.993 | S. cerevisiae deletion strains, locus YPL256C, strain CLN2, active compounds read low 0.973 | S. cerevisiae deletion strains, locus YPR163C, strain tif3, active compounds read low 0.969 | S. cerevisiae deletion strains, locus YPR167C, strain met16, active compounds read low 0.947 | S. cerevisiae deletion strains, strain wtn01, active compounds read low 0.988 | S. cerevisiae strains, strain wild type, active compounds read low 0.95
active: S. cerevisiae deletion strains, locus YKL068W, active compounds read low 0.923 | S. cerevisiae deletion strains, locus YKL085W, strain MDH1 (second series), active compounds read low 0.894 | S. cerevisiae deletion strains, locus YKL085W, strain MDH1, active compounds read low 0.894 | S. cerevisiae deletion strains, locus YKR001C, strain vps1, active compounds read low 0.813 | S. cerevisiae deletion strains, locus YLR039C, strain RIC1, active compounds read low 0.605 | S. cerevisiae deletion strains, locus YLR330W, strain CHS5, active compounds read low 0.885 | S. cerevisiae deletion strains, locus YLR371W, strain rom2, active compounds read low 0.692 | S. cerevisiae deletion strains, locus YLR418C, strain cdc73, active compounds read low 0.799 | S. cerevisiae deletion strains, locus YML016C, strain PPZ1, active compounds read low 0.91 | S. cerevisiae deletion strains, locus YML124C, strain tub3, active compounds read low 0.917 | S. cerevisiae deletion strains, locus YPR119W, strain clb2, active compounds read low 0.916 | S. cerevisiae deletion strains, locus YPR141C, strain kar3, active compounds read low 0.879
